Compound activity: PubChem BioAssay, several laboratories
LYP inh 2: PTPN22 phosphatase inhibitors, primary screen, biochemical, DiFMUP fluorescence, 2 µM | Tyrosine-protein phosphatase non-receptor type 22 (Homo sapiens), Q9Y2R2 | recombinant LYP catalytic domain | inhibition, % at 2 µM | 96,000 tested, 0.21% active;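 active = inhibition at 2 µM at or above a set limit, the screen mean plus 3 SD, cut at about 24% in these data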;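 also: 0% = DMSO with enzyme and 100% = enzyme fully blocked by orthovanadate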
Target sequence (Q9Y2R2 whole entry, looked up, the tested form may be a part): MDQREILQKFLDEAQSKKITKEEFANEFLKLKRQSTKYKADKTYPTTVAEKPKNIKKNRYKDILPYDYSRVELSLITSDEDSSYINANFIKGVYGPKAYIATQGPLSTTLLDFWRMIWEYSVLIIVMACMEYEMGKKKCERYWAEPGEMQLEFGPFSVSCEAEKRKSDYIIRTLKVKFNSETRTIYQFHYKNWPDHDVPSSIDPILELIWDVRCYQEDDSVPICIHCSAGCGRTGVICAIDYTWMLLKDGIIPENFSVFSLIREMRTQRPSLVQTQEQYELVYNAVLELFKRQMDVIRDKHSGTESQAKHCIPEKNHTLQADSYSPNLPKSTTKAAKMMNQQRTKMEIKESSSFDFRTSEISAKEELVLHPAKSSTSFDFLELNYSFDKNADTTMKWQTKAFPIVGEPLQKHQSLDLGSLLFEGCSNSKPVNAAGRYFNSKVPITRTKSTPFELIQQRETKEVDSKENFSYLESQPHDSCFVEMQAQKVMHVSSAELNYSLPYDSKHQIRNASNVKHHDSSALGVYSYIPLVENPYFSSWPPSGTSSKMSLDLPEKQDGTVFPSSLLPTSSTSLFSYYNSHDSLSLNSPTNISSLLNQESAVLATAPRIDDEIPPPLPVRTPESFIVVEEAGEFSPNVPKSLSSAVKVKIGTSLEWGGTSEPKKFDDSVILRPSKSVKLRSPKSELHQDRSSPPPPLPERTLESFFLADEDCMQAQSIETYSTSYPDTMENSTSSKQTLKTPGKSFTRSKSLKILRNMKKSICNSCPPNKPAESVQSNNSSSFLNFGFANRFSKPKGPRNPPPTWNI
ERb coact inh: inhibitors of ERβ-SRC1 coactivator interaction, primary screen, biochemical, TR-FRET, ERβ LBD, SRC-1 peptide; 86,000 tested, 1.3% active; AID 633, 2007; TR-FRET ER-beta LBD / SRC1-Cy5 peptide binding; receptor agonist-loaded with 1 µM estradiol; inhibition, % at 25.6 µM; Estrogen receptor beta (Homo sapiens), Q92731;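 active = compounds whose percent inhibition of the receptor-coactivator binding signal exceeds about 50% in the single-dose screen, limit read from the data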;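 also: 0% = receptor plus peptide wells without compound and 100% = peptide-only wells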
FAK blocker: FAK kinase inhibitors, primary screen, biochemical | Focal adhesion kinase 1 (Homo sapiens), Q05397 | biochemical FAK kinase activity assay | inhibition, %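 (tested at 7 µM)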 | 97,000 tested, 0.84% active | AID 727, 2007; in the data active = inhibition above about 19%;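 also: 0% = DMSO and 100% = reference compound high control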
ERa coact pot: enhancers of ERα–SRC-1 coactivator binding, primary screen, biochemical, TR-FRET, ERα LBD, low estradiol; TR-FRET ERalpha-LBD/SRC-Cy5 coactivator binding, 2 h; 100 = basal binding, no effect; 86,000 tested, 1.3% active; Estrogen receptor (Homo sapiens), P03372; coactivator binding (% of control), % at 25.6 µM; in the data active = activity above about 200%;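 also: binding measured in presence of low estradiol as agonist stimulus; 0% = peptide alone without receptor and 100% = receptor with peptide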
ERa coact inh: ERα–SRC-1 coactivator interaction inhibitors, primary screen, biochemical, TR-FRET, ERα LBD, estradiol-bound | inhibition, % at 25.6 µM | 86,000 tested, 1.7% active | Estrogen receptor (Homo sapiens), P03372 | TR-FRET ER-alpha LBD / SRC-1 peptide | AID 629, 2007; in the data active = inhibition above about 50%;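 also: 0% = receptor plus peptide control and 100% = peptide only without receptor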
PTPN22 act: LYP phosphatase activators, primary screen, biochemical, DiFMUP fluorescence, 2 µM | recombinant LYP; 0 = plate median, 100 = signal doubled | 96,000 tested, 0.11% active | activation, % at 2 µM;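 active = activation at 2 µM above a set limit, the mean plus 5 SD, cut at about 37% in these data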
Starred values were filed as active, the others as inactive; . = not tested or not shown; [ ] = dose if it differs, or a comment. Hits are enriched below; roughly 3.4% of the tested compounds scored in any of these assays.

SMILES	LYP inh 2	ERb coact inh	FAK blocker	ERa coact pot	ERa coact inh	PTPN22 act
O=c1[nH]c2ccc(Cl)cc2c(O)c1-c1ccccc1	-5	.	-5	.	.	11
CCOC(=O)COc1c(OC)cc(Cl)cc1C1NC(=O)NC(C)=C1C(C)=O (configuration not stated)	0	60*[fluorescence artefact?]	1	88	57*[fluorescence artefact?]	-1
COc1ccc2c(c1)c(=O)oc1cc(OCC(=O)N3CCC(C)CC3)ccc12	-5	60*	7	133	59*	3
Cc1ccc(NC(=O)CN(c2ccccc2F)S(C)(=O)=O)cc1	-3	-16	1	107	-4	2
CCN(CC(=O)Nc1cc(C)nn1-c1nc(C)cc(C)n1)Cc1ccccc1	2	-12	0	99	-6	-6
CCOc1ccccc1C1C(C#N)=C(SCC(=O)OC)NC(=O)C1C(=O)OC (configuration not stated)	5	85*[fluorescence artefact?]	-1	107	-5	-5
CCOC(=O)NC(Nc1cc(C)ccn1)(C(F)(F)F)C(F)(F)F	-2	-12	3	108	-22	0
CCCOCC1CC2(SC(=Nc3ccc(C)cc3)NC2=O)C(=O)O1 (configuration not stated)	10	69*[fluorescence artefact?]	5	106	-6	-7
O=C(CN1CCN(c2ncccn2)CC1)NCc1ccccc1	1	-7	-2	116	-2	0
Cc1ccc(S(=O)(=O)c2cc3c(=O)n4ccccc4nc3n(CC3CCCO3)c2=N)cc1C (configuration not stated)	.	-1	.	105	2	.
CCOc1ccccc1NC(=O)N1CCC(NC(=O)c2cccc(C)c2)CC1	-3	65*[fluorescence artefact?]	11	108	63*[fluorescence artefact?]	0
O=c1[nH]c(=O)n(CCc2ccc(F)cc2)c(O)c1C=NCc1ccc2c(c1)OCO2	20	.	12	.	.	-16
O=C(CSc1nnc(-c2ccc(O)cc2)n1Cc1ccco1)c1ccccc1	-4	7	2	88	13	5
COc1ccc2nc3oc(C(=O)N4CCN(c5cccc(C(F)(F)F)c5)CC4)cc3cc2c1	8	37	2	118	66*	-10
O=C(Nc1nc(-c2cccs2)cs1)c1cccc(S(=O)(=O)N2CCCCC2)c1	-1	-9	-2	233*	-11	4
Cc1[nH]c(=O)[nH]c(=O)c1NC(=O)c1cccs1	-12	-6	0	102	87*[fluorescence artefact?]	11
Cc1nc2ccccc2n1CCC(=O)O	-7	-3	-1	82	-6	8
COc1ccc(CC(=O)N2CC(C)CC(C)C2)cc1OC (configuration not stated)	3	84*[fluorescence artefact?]	1	93	-3	-2
CNC(=S)NNC(=O)c1cccn(Cc2ccc(Cl)cc2Cl)c1=O	54*	.	0	.	.	-53
CCOC(=O)c1cc2nc(-c3ccco3)cc(C(F)(F)F)n2n1	-2	6	-2	112	13	4
O=P(OC1CCCCC1)(OC1CCCCC1)C(O)c1ccccc1 (configuration not stated)	-6	-4	3	107	6	8
Cc1cc(C)c(NC(=O)CSc2nc3ccc(NC(=O)CSc4nnnn4Cc4ccccc4)cc3s2)c(C)c1	10	7	0	114	67*	-13
NC(=O)C1CCN(S(=O)(=O)c2cccc(C(=O)O)c2)CC1	8	.	0	.	.	-7
CC(=O)c1cccc(NC(=O)COc2ccc(S(=O)(=O)N3CCCCC3)cc2)c1	8	3	2	117	4	-4
Cc1cc(OC(=O)c2ccco2)c2c(C)cc(=O)oc2c1	-5	5	5	272*	6	8
SMILES	LYP inh 2	ERb coact inh	FAK blocker	ERa coact pot	ERa coact inh	PTPN22 act
CSc1cccc(NC(=O)CN(c2ccccc2)S(=O)(=O)N(C)C)c1	11	37	19	61	50*	-10
C=CCNc1sc(C(=O)c2ccccc2)c(N)c1C#N	10	12	15	98	97*[fluorescence artefact?]	-10
COc1ccc(NC(=O)c2cc(=O)c3ccccc3o2)cn1	7	0	-3	109	5	-7
Cc1ccc(NC(=O)CSc2nnc(Cn3c(=O)sc4ccccc43)n2C)cc1	.	-8	.	115	-11	.
CN(C)S(=O)(=O)N(CC(=O)Nc1ccccc1C(F)(F)F)c1ccccc1	1	34	2	67	70*[fluorescence artefact?]	-1
Cc1cc(SCC(=O)N2CCCC2)nc2ccccc12	-3	-20	1	97	5	2
CCOc1cc(C(=O)OCC(=O)NCc2ccco2)cc(OCC)c1OCC	6	45	6	80	57*[fluorescence artefact?]	-10
O=c1c2ccccc2nc2n1CCCCN2	2	12	1	82	80*	-2
O=C(c1ccc(=O)n(Cc2ccc(Cl)c(Cl)c2)c1)N1CCOCC1	-6	.	-1	.	.	8
CCN1C(=O)CC(N2CCN(CC(=O)NC(C)C)CC2)C1=O (configuration not stated)	5	-11	-2	119	-8	-3
Cc1ccc(S(=O)(=O)N2CCCN(c3nc4cc(C)ccc4cc3C#N)CC2)cc1	2	45	-1	350*[fluorescence artefact?]	35	-2
Oc1c(Cl)cc(Cl)cc1C(C#Cc1ccccc1)N1CCOCC1 (configuration not stated)	11	.	4	.	.	-7
O=C(COC(=O)c1cccnc1SCC(=O)NCc1ccccc1)NCc1ccccc1	4	11	-3	252*[fluorescence artefact?]	3	-1
CCN(CC)CCC(=O)Nc1ccc2c(c1)N(C(=O)CN(CC)CC)c1ccccc1CC2	-6	13	10	81	8	2
CCOc1ccc(NC(=O)CN2CCN(CC(=O)Nc3ccc(F)cc3)CC2)cc1	6	-6	-1	109	-14	-9
CCOc1ccc2cc(C#N)c(SCC(=O)NC(C)CC)nc2c1 (configuration not stated)	-5	45	-3	337*[fluorescence artefact?]	41	3
O=C1CN(C(=O)COC(=O)C23CC4CC(CC(O)(C4)C2)C3)c2ccccc2N1	-5	5	-1	103	0	8
Cc1ccccc1-n1c(SC/C(O)=C(\C#N)c2nc3ccccc3[nH]2)nnc1-c1ccncc1	.	54*	.	78	62*[fluorescence artefact?]	.
Cc1n[nH]c(C)c1S(=O)(=O)N(CC(=O)N1CCc2ccccc21)c1ccc(C(C)C)cc1	9	50*	0	56	54*[fluorescence artefact?]	-10
COc1ccc(-c2nnc(-c3cc4ccccc4oc3=O)o2)cc1	-4	-22	-1	156	-11	3
COc1cccc2cc(-c3cn4ccc(C)cc4n3)c(=O)oc12	10	53*[fluorescence artefact?]	19*	61	74*	-10
O=C(Nc1ccccc1)c1ccc(S(=O)(=O)N2CCCCC2)cc1	1	.	-3	.	.	-3
CC(C)c1nnc(NC(=O)C2CCN(c3nc4ccccc4s3)CC2)s1	.	-6	.	107	67*[fluorescence artefact?]	.
